Laboratory results from the supplement of paper PMC6555819.

Assays:
Assay in all cases: PBM binding z-score (relative to random genomic background probes); higher = stronger binding; sequences stand for … in GC…GCGATTGACAGCGTAGAATGAAGG
[1] = system: PPARg:RXRa DBDmut IVT, anti-RXR (DBD mutation: RXRa K156A/R161A, NR concentration 270 nM, RXRa partner concentration 90 nM)
In short: (§1)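 Random background probes are the reference for binding z-scores. These scores derive from regression-normalized fluorescence on custom Agilent 4×180K protein-binding microarrays incubated 1 h with ligand-free nuclear receptor dimers. Binding was detected with antibodies against each partner (one per run).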

[2] = system: PPARg:RXRa IVT, anti-PPARg (NR concentration 270 nM, RXRa partner concentration 90 nM)
In short: as §1

[3] = system: PPARg DBDmut:RXRa IVT, anti-PPARg (DBD mutation: PPARg1 K132A/R137A, NR concentration 270 nM, RXRa partner concentration 90 nM)
In short: as §1

[4] = system: PPARg DBDmut IVT, anti-PPARg (DBD mutation: PPARg1 K132A/R137A, NR concentration 270 nM)
In short: as §1

[5] = system: PPARg homodimer (NR concentration 180 nM)
In short: as §1

[6] = system: PXR:RXRa (NR concentration 270 nM, RXRa partner concentration 90 nM)
In short: as §1

[7] = system: PXR homodimer (NR concentration 270 nM)
In short: as §1

[8] = system: RARa:RXR (NR concentration 270 nM, RXRa partner concentration 90 nM)
In short: as §1

[9] = system: RARa homodimer (NR concentration 270 nM)
In short: as §1

[10] = system: RARb:RXRa (NR concentration 270 nM, RXRa partner concentration 90 nM)
In short: as §1

[11] = system: RARb homodimer (NR concentration 270 nM)
In short: as §1

[12] = system: RARg:RXRa (NR concentration 270 nM, RXRa partner concentration 90 nM)
In short: as §1

[13] = system: RARg homodimer (NR concentration 270 nM)
In short: as §1

[14] = system: RXRa DBDmut IVT, anti-RXR (DBD mutation: RXRa K156A/R161A, NR concentration 90 nM)
In short: as §1

[15] = system: RXRa homodimer (NR concentration 180 nM)
In short: as §1

[16] = system: THRa:RXRa (NR concentration 90 nM, RXRa partner concentration 90 nM)
In short: as §1

[17] = system: THRa homodimer (NR concentration 90 nM)
In short: as §1

[18] = system: VDR homodimer (NR concentration 270 nM)
In short: as §1

Sequence | PBM binding z-score [1] | PBM binding z-score [2] | PBM binding z-score [3] | PBM binding z-score [4] | PBM binding z-score [5] | PBM binding z-score [6] | PBM binding z-score [7] | PBM binding z-score [8] | PBM binding z-score [9] | PBM binding z-score [10] | PBM binding z-score [11] | PBM binding z-score [12] | PBM binding z-score [13] | PBM binding z-score [14] | PBM binding z-score [15] | PBM binding z-score [16] | PBM binding z-score [17] | PBM binding z-score [18]
CTATCAAGGTGAACAAGGTCGTTGATTACTATTC | 3.58 | 3.69 | 0.759 | 0.594 | 0.866 | 2.7 | 2.19 | 2.38 | 0.109 | 2.22 | 1.7 | 1.76 | 1.54 | 1.5 | 1.7 | 3.12 | 1.85 | 2.72
GCTGCTAGGTCAACTGATGGTCAGCTTAAGCTCG | 5.04 | 4.2 | -0.326 | -0.587 | 2.5 | 1.85 | -0.712 | 3.1 | -0.0481 | 4.24 | 3.69 | 5.24 | 5.28 | 1.76 | 3 | 3.07 | 0.988 | -0.0541
CCTCGGATGACAGAAGGTCAGAGCTGTCCGCTTT | 0.0182 | -0.0257 | -1.19 | -1.32 | 1.51 | 1.5 | 0.235 | 1.85 | 0.773 | 2.59 | 2.83 | 2.49 | 2.16 | 0.111 | 2 | 1.95 | -0.359 | 0.287
ATAATGAGGTTAAGATCAGGGAAACAGAATACAT | 3.08 | 3.32 | 1.83 | 1.92 | 1.15 | 1.31 | 0.654 | 2.22 | 0.709 | 2.22 | 0.864 | 2.47 | 1.96 | 1.16 | 2.68 | 2.74 | 1.02 | 0.406
CGTCCAAGGTCAATGCTAGGTCAGTGCAAGCATT | 3.46 | 3.77 | -0.816 | -0.276 | 4.69 | 4.69 | 1.57 | 5.52 | 1.48 | 5.25 | 5.12 | 7.51 | 6.92 | 3.53 | 5.11 | 4.39 | 3.05 | 3.46
AGAATGAGGTTATTAACATCAGGGAATTGCGGTC | 2.7 | 2.3 | 0.432 | 0.815 | 0.441 | 1.18 | 0.616 | 1.36 | 0.203 | 1.2 | 0.673 | 1.11 | 0.779 | 1.83 | 1.67 | 2.13 | 0.447 | 1.12
CCGACTGGGGCATAAGGTTTCCATAAGCCAGCCC | 3.04 | 2.38 | -1.41 | -1.66 | -0.419 | -0.536 | -0.762 | -0.479 | 0.00521 | 0.514 | -0.165 | -0.272 | -0.139 | -0.156 | -0.0441 | -7.82e-06 | -0.206 | -0.137
CCTACTGGGCCATTAGGTCATTGATATCAACGTT | 5.31 | 5.88 | 0.577 | 0.445 | 1.02 | 1.13 | 0.202 | 1.72 | 0.45 | 2.09 | 2.8 | 2.38 | 2.12 | 0.292 | 1.04 | 2.63 | 2.27 | 1.01
ATCTCTAGGTAACCGAGTTCAGTGAATGCCGAAC | 3.51 | 2.9 | 0.719 | 0.977 | 0.0322 | 2.93 | 2.94 | 1.04 | 0.216 | 0.826 | 1.31 | 0.6 | 0.669 | 1.39 | 0.704 | 1.72 | 0.663 | 4.05
AGAATGAGGTTACCATAGATCAGGGAAACGCTTG | 3.38 | 3.18 | 0.359 | 0.63 | 0.136 | 0.897 | 0.179 | 1.54 | 0.172 | 1.79 | 0.58 | 1.89 | 1.72 | 1.13 | 2.38 | 2.59 | 0.611 | 0.117
CAAACTAGGTCACTGGAAGGTCAAAGTCCGCATG | 8.42 | 8.89 | 7.66 | 2.9 | 9.82 | 5.36 | 2.12 | 7.1 | 3.34 | 4.9 | 5.21 | 7.66 | 6.65 | 1.96 | 5.54 | 4.3 | 2.43 | 3.86
CCTAGTTGGTCAGCAGGTCACACACCGGATATGA | 1.7 | 2.95 | -0.32 | 0.126 | 2.23 | 2.42 | 0.562 | 3.23 | 1.34 | 2.75 | 3.43 | 3.52 | 3.44 | 0.217 | 3.16 | 2.77 | 1.35 | 1.05
TAGCCTAGTTCATTGGGCCAGTATAGTACGCATC | 1.48 | 1.68 | -0.38 | -0.291 | -0.325 | 0.756 | 0.651 | -0.0581 | -0.777 | 1.17 | 0.671 | 0.573 | 1.01 | 2.8 | 0.243 | 0.192 | -0.374 | 2.72
GCGACTGGGGCATCAGCAGGTTACCACAACTTAA | 3.58 | 3.42 | -0.499 | -0.426 | 0.249 | 0.125 | -0.569 | 0.565 | -0.456 | 0.902 | 1.08 | 0.941 | 0.32 | -0.0403 | 0.38 | 0.805 | -0.203 | -0.222
ATCGAAAGGTCGACAAGGTGAGTATACACCGTTT | 0.456 | 1.98 | 1.72 | 1.65 | 1.43 | 2.86 | 0.683 | 3.78 | 0.202 | 4.02 | 3.01 | 4.25 | 3.99 | 0.788 | 4.36 | 3.65 | 0.513 | 0.835
